Laboratory results reported in PubChem BioAssay AID463082 (The Scripps Research Institute Molecular Screening Center, 2010).
Among all 330,000 compounds or so, about 4,900 (1.5%) were called active. Shown is part of a subset that was picked to be rich in actives. Unmarked numbers belong to inactive results.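 The calls were made as follows: active = inhibition above the mean inhibition across the screen plus 3 SD (cut at about 25% in these data); inactive = the rest.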

target: Platelet-activating factor acetylhydrolase (Homo sapiens) (UniProt Q13093); experiment: inhibition of plasma PAF acetylhydrolase – biochemical, fluorescence polarization, human, primary screen (AID 463082); details: recombinant pPAFAH, FP-rhodamine probe fluorescence polarization; at 3.39 µM; stronger effect = higher value;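 also: inhibitors block binding of the rhodamine activity-based probe so polarization drops; 0% = enzyme with DMSO and 100% = wells lacking pPAFAH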
Sequence (Q13093 whole entry, looked up): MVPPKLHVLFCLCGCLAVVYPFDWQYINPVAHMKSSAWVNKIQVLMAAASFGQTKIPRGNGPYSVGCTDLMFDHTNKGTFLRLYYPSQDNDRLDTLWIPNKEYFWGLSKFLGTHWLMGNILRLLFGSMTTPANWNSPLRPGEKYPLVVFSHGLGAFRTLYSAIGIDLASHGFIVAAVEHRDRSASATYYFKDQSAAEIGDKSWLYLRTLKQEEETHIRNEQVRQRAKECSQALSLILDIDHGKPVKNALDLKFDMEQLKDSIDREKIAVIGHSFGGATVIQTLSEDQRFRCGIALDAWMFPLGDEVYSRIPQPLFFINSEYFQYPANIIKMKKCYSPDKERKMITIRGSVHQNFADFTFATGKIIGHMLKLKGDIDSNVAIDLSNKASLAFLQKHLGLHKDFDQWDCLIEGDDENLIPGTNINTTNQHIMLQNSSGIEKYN

SMILES | inhibition
Cc1cc(=O)[nH]c(SCc2ccc(Cl)cc2)n1 | -2.26%
CC[C@]12c3[nH]c4cc(CCC(=O)N(C)C)ccc4c3CCN1C(=O)[C@@H](CC(=O)NCCCn1ccnc1)C[C@@H]2C(=O)N1CCN(C(=O)C2CC2)CC1 | -6.7%
CC1CCCCC1NC(=O)COC(=O)Cc1ccc(Cl)cc1 (stereo unspecified) | 35.3% (active)
CC(Nc1nc(C(F)(F)F)nc2ccccc12)c1cccs1 (stereo unspecified) | 28.4% (active)
N#Cc1c(N2CCCCC2)nc(N)c2c(N)nc(SCC(=O)O)cc12 | 27.8% (active)
Cc1cccc(C)c1NC(=O)CNC(=O)Cc1ccc(Br)cc1 | 1.92%
CCN(CC)S(=O)(=O)c1ccc2[nH]cc(C(=O)NCCc3ccccc3)c(=O)c2c1 | -0.23%
CC(=O)Nc1ccc(S(=O)(=O)Nc2nc(-c3ccc(C(C)(C)C)cc3)cs2)cc1 | 25.1% (active)
O=C(COC(=O)c1c(Cl)cccc1Cl)Nc1cccc(S(=O)(=O)NC2=NCCCCC2)c1 | 0.66%
O=C(Cc1ccccc1)NC(=S)Nc1ccc(N2CCCCC2)cc1 | 28.6% (active)
CC(=O)c1ccc(S(=O)(=O)NCCC(=O)N2CCN(c3ccccn3)CC2)cc1 | -1.99%
CC(C)c1nc(CNC(=O)CC2C(=O)NCCN2Cc2cccc(F)c2F)cs1 (stereo unspecified) | 3.46%
COc1ccc(C(CNC(=O)c2ccc(S(=O)(=O)Nc3ccccc3C)cc2)N2CCOCC2)cc1 (stereo unspecified) | 33.2% (active)
COc1cc2c(C(=O)O)c(C)n(C)c2c2ccccc12 | 8.22%
NC(=O)c1sc2nc3c(c(-c4ccccc4)c2c1N)CCC3 | 25.1% (active)
Cc1ccsc1C(=O)OCC(=O)Nc1cccc(F)c1 | 31.5% (active)
O=C(Nc1ccc(F)cc1)N1CCCC(c2nc3c(nnn3Cc3ccccc3Cl)c(=O)[nH]2)C1 (stereo unspecified) | 1.47%
COc1ccccc1C(=O)Nc1ccc(Nc2ccccc2)cc1 | 2.35%
CC(=O)Oc1c(C(=O)c2nnc(C)o2)c(=O)n(Cc2ccccc2)c2ccccc12 | 4.19%

SMILES | inhibition
CCCCN1C(=O)/C(=C/C=C2/C=Cc3ccccc3N2CC)SC1=S | -3.21%
Cc1ccc(/C=N/NC(=S)Nc2cccc(S(=O)(=O)N(C)C)c2)o1 | 6.2%
Cc1cc(S(=O)(=O)NC2CCCCC2)ccc1OCC(=O)NCc1cccnc1 | 8.28%
O=C(Nc1nnc(SCc2ccccc2Cl)s1)c1cccc([N+](=O)[O-])c1 | 22.8%
Cc1ccn2c(=O)nc(SCC(=O)NCc3ccc4c(c3)OCO4)nc2c1 | 10.4%
Cc1ccc(/C=C2\SC(=S)N(CCC(=O)Nc3ccc(O)cc3)C2=O)cc1 | 4.61%
O=C(N=C1SC2CS(=O)(=O)CC2N1c1ccccc1)c1ccccc1 (stereo unspecified) | -2.21%
CCOC(=O)N/N=C/c1cn(Cc2ccccc2Cl)c2ccccc12 | 30.1% (active)
O=C(N[C@@H]1C/C=C\C[C@@H](CC(=O)N(CCO)Cc2ccccc2)C(=O)N[C@H](Cc2ccccc2)COC1=O)OCC1c2ccccc2-c2ccccc21 | 7.18%
CCOC(=O)c1c(C)oc(C)c(C(=O)OCC)c1=O | -1.33%
CCCn1nc(C(=O)OCc2nc(N)nc(Nc3ccccc3C)n2)c2ccccc2c1=O | -2.36%
O=C(CNC(=O)c1cc(=O)[nH]c2ccccc12)Nc1ccc(F)c(F)c1 | 0.37%
CN(C(=O)COC(=O)Cc1ccccc1[N+](=O)[O-])C1CCS(=O)(=O)C1 (stereo unspecified) | -1.36%
O=C(CN1C(=O)NC2(CCCCC2)C1=O)N1CCN(C(=O)c2cccs2)CC1 | 2.46%
O=S(=O)(c1ccc(NC(=S)NN=C(C2CC2)C2CC2)cc1)N1CCOCC1 | 15%
CC(=O)c1ccc(-c2ccc(Cn3c(C)nc4cc(N)c(C)nc43)cc2)cc1 | 3.76%
O=C(Oc1cccc(C(=S)N2CCOCC2)c1)c1cccc(Cl)c1 | 7.68%
Cc1cccc(NS(=O)(=O)c2ccc(C)c(C(N)=O)c2)c1 | 9.98%
Cc1ccc(-n2c(C)cc(/C=N\NC(=O)CC(=O)NC(C)C)c2C)cc1 | 1.94%

SMILES | inhibition
Oc1c(Br)cc(/C=N/NC(=S)NCC2CCCO2)cc1Br (stereo unspecified) | 35.5% (active)
COc1ccc(/C=C/C(=O)c2cc(Br)ccc(=O)c2O)cc1 | 40.7% (active)
CCN(CC(=O)Nc1ccc(OC)cc1)C(=O)c1ccc(=O)n(Cc2ccccc2)n1 | -1.18%
CCCCN1C(=O)/C(=C2/Sc3ccc(Cl)cc3N2CC)SC1=S | 3.72%
COc1ccc(-n2c(SCC(=O)OC(C)C)nnc2-c2ccccn2)cc1 | 6.1%
Cc1ccc(C2SCC(=O)N2c2ccccc2)cc1 (stereo unspecified) | 2.44%
COC(=O)c1c(NC(=O)CCN2CCOCC2)sc2c1CCCC2 | 7.3%
Cc1ccc(-c2nn(-c3ccccc3)cc2/C=C/C(=O)Nc2cccc(S(N)(=O)=O)c2)cc1 | -54.5%
CCSC1=C(C#N)C(=O)n2c1cc1c2CCCC1 | 8.15%
CCOC(=O)c1cc(C#N)c(N2CCCCC2)nc1-c1ccccc1 | 4.27%
COc1ccc(Cn2nnc3c(=O)[nH]c(C4CCN(C(=O)c5ccccc5Cl)CC4)nc32)cc1 | 9.22%
O=C(N/N=C/c1c[nH]c2ccccc12)c1cc2ccccc2o1 | 15.3%
C=CC[C@@H](CC(=O)N[C@@H](CO)Cc1ccccc1)C(=O)NCCOC(=O)[C@@H](CC=C)CC(=O)OC(C)(C)C | 1.4%
O=C(CN1C(=O)c2ccc([N+](=O)[O-])cc2C1=O)Nc1nnc(C2CC2)s1 | 0.34%
Cc1ccc(CNC(=O)CSc2nnc3c(n2)[nH]c2ccc(F)cc23)cc1 | 3.4%
COc1ccc(NS(=O)(=O)c2ccc(O)c(C(=O)OCC(=O)NC3CCCCC3)c2)cc1 | 26.9% (active)
CCOc1ccccc1NC(=O)CCc1nnc2ccc(NCc3ccco3)nn12 | 6.27%
Cc1ccc(-n2c(C)cc(/C=N/Nc3ccc([N+](=O)[O-])cn3)c2C)c(C)c1 | 8.84%
